Source: PubChem BioAssay (several laboratories)
TWEAK-Fn14 inh: inhibitors of TWEAK-Fn14 signaling, primary screen, luciferase reporter cells, uHTS. 360,000 compounds, 2% hits. inhibition, % at 10 µM. TWEAK-stimulated Fn14 reporter cells, luciferase luminescence, 8 h. AID 1159606, 2016; in the data active = inhibition above about 50%
TRAIL sens C8: viability loss with TRAIL in NB7+C8 cells, primary screen, TRAIL sensitizer project, cell-based, ATPlite luminescence. inhibition (viability loss, TRAIL sensitization), % at 10 µM. 360,000 compounds, 1% hits;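 active = compounds causing at least 50% loss of cell viability in the single-dose screen, relative to plate controls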
HIF-2a block: HIF-2a reporter inhibitors, primary screen, luminescence, 786-0 RCC cells. 360,000 compounds, 0.72% hits. inhibition, % at 18.8 µM. 786-0 RCC cells HIF-2a reporter, luciferase luminescence, overnight;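 active = inhibition of the luminescence signal of 40% or more relative to plate controls, in a single-dose primary screen at 18.75 µM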
aSyn UTR inh: MLPCN primary screen, SNCA 5' untranslated region. 300,000 compounds, 0.82% hits. alpha-synuclein 5'UTR reporter, inhibitor activity. inhibition, % (tested at 7.5 µM). AID 1813, 2009; in the data active = inhibition above about 60%;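 note: H4 neuroglioblastoma cells stably carrying SNCA 5'UTR luciferase fusion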
TROY signal inh: inhibitors of TROY-driven NF-kB signaling, primary screen, Q293 LMP1-TROYcd cells, NF-kB luciferase, uHTS | Q293 LMP1-TROYcd NF-kB luciferase reporter, 4 h | inhibition, % at 10 µM | 360,000 compounds, 0.98% hits;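 active = compounds whose plate-normalised and pattern-corrected inhibition of the luciferase reporter signal at the single screening dose is 50% or more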
HSP90 refold inh: HSP90 inhibitors, primary screen, cell lysate, luminescence; Rabbit reticulocyte lysate, luciferase refolding luminescence, 3 h; AID 1789, 2009; inhibition, % at 5.6 µM; 290,000 compounds, 0.91% hits;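 active = inhibition above the screen-wide mean plus 3 SD, computed separately per campaign, cut at about 16% in these data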;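 note: inhibitors lower the luminescence because luciferase stays unfolded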
Hits are given with their value; 0 = inactive; - = no result shown. This is a sample that favours compounds with a hit; in the whole collection about 3.9% have one here.

SMILES | TWEAK-Fn14 inh | TRAIL sens C8 | HIF-2a block | aSyn UTR inh | TROY signal inh | HSP90 refold inh
CCC(=O)CN(Cc1cc(OC)ccc1OC)S(=O)(=O)c1ccccc1Br | 0 | 0 | 0 | - | 0 | -
CCc1ccc(S(=O)(=O)N(C(=O)c2ccncc2)c2ccc(OC(=O)c3ccncc3)cc2)cc1 | 0 | 0 | 0 | 0 | 54 | 0
COc1ccc(NS(=O)(=O)c2cccc(NC(=O)CCC(=O)c3cccs3)c2)cc1 | 0 | 0 | 0 | 0 | 0 | 0
Cn1c(Oc2ccc(F)cc2)c(C=O)c2ccccc21 | 0 | 0 | 0 | 0 | 0 | 0
COc1ccc2oc(=O)c(-c3csc(Nc4ccc(O)cc4)n3)cc2c1 | 68 | 0 | 0 | 0 | 0 | 0
CC(C)Cn1c(N)c(C(=O)CSc2ccc3c(c2)OCCO3)c(=O)n(C)c1=O | 68.5 | 0 | 0 | 0 | 0 | 0
CC1=C(C(=O)N2CCCCCC2)CC(CC(=O)NCCc2ccccn2)C(=O)N1Cc1ccc(F)cc1 (configuration not stated) | 0 | 0 | 0 | - | 0 | -
COc1cccc(CNC(=O)[C@@H]2CCCN2C(=O)[C@@H]2CCCN2C(=O)OC(C)(C)C)c1 | 0 | 0 | 0 | - | 0 | -
CC1=C(C(=O)N(C(C)C)C(C)C)CC(CC(=O)NC2CC2)C(=O)N1CCC1=CCCCC1 (configuration not stated) | 0 | 0 | 0 | - | 0 | -
Oc1ccc(O)c(C=NNC(=S)NC2CC3CC2C2C=CCC32)c1 (configuration not stated) | 0 | 0 | 0 | - | 0 | -
COc1ccc(C2=NN(C(=O)CSc3nnc(C)n3C)C(c3ccco3)C2)cc1 (configuration not stated) | 0 | 0 | 0 | 0 | 0 | 0
CCCCCCCCN1C(=O)[C@H](CC(=O)NCc2cccc(C(F)(F)F)c2)C[C@@]2(C(=O)OC)CCCCC=C12 | 0 | 0 | 0 | - | 0 | -
COc1ccc(C#Cc2ccc3c(=O)c4ccccc4n(C)c3c2)cc1 | - | - | - | 0 | - | 0
COc1ccc(N2CCN(C(=O)c3[nH]c4ccc(OC)cc4c3C)CC2)cc1 | 0 | 0 | 0 | 0 | 0 | 0
CC(C)C[C@@H](CN1CCCC1CN1C(=S)NC[C@@H]1Cc1ccc(O)cc1)N1C[C@H](Cc2ccc(O)cc2)N(CC2CCCCC2)C1=S (some centres not stated) | 56 | 0 | 0 | - | 0 | -
COc1ccc(CCNc2ncnc3c2oc2ccccc23)cc1OC | 90.9 | 0 | 0 | 0 | 57.3 | 0
CCc1c(C2(O)CCCCC2)[nH]c2cc(C(F)(F)F)ccc12 | 0 | 0 | 0 | 0 | 51.4 | 0
COc1ccc(-c2cn3cc(C)ccc3n2)cc1Br | 0 | 75.3 | 0 | 0 | 0 | 0
O=C1CCCCC(=O)[C@H](OC(=O)c2ccccc2)C[C@H](c2ccccc2)O1 | 0 | 67 | 0 | - | 0 | -
COc1ccc(-c2c(N)cnc(C(=O)O)c2C)c(OCc2ccccc2)c1OC | 0 | 0 | 0 | - | 0 | -
O=C(Nc1ccc(N2CCN(c3ncccc3C(F)(F)F)CC2)nc1)c1cccs1 | 96 | 0 | 0 | 0 | 82 | 0
O=c1[nH]c(=O)n([C@H]2C[C@H](O)[C@@H](CO)O2)cc1C(F)(F)F | 0 | 0 | 0 | 76.5 | 0 | 0
COc1cc(Cl)ccc1OC1(C)CCN(Cc2ccc(-c3ccccn3)cc2)C1 (configuration not stated) | 0 | 0 | 0 | - | 0 | -
COc1ccccc1CNc1nc(NCc2cccc(OC)c2OC)c2sccc2n1 | 76 | 0 | 0 | - | 75 | -
Cc1ccc(NC(=O)CCN2C(=O)CSC2=O)c(C)c1 | 73.9 | 0 | 0 | 0 | - | 0
SMILES | TWEAK-Fn14 inh | TRAIL sens C8 | HIF-2a block | aSyn UTR inh | TROY signal inh | HSP90 refold inh
Brc1ccc(C2C3=C(Nc4ncnn42)c2ccccc2OC3c2ccncc2)cc1 (configuration not stated) | 0 | 0 | 0 | 70.5 | 0 | 0
COc1ccc(S(=O)(=O)N2CCC(C(=O)NCCC3=CCCCC3)CC2)cc1C | 0 | 54 | 0 | 0 | 0 | 0
CC(=O)c1ccc(S(=O)(=O)N2CCN(c3nc(-c4cccnc4)nc4ccccc34)CC2)cc1 | 0 | 0 | 0 | - | 0 | -
CCNc1nc(NC(C)C)nc(NS(=O)(=O)c2ccc(C)cc2)n1 | 0 | 0 | 0 | 0 | 0 | 0
CCOc1ccccc1N1CCN(C(=O)c2cc(S(=O)(=O)N3CCCCC3)ccc2C)CC1 | 0 | 0 | 0 | - | 0 | -
C#CCNC(=O)c1ccc2sc([C@@H]3O[C@H](CO)[C@H](O)[C@H](O)[C@H]3O)nc2c1 | 0 | 0 | 0 | - | 0 | -
O=C(CSc1nnc(NC(=O)c2cccc(F)c2)s1)NC1CCCC1 | 0 | 0 | 0 | 0 | 0 | 0
Cc1ccc(/C=N/NC(=O)c2n[nH]c3c2CCCC3)cc1 | 0 | 0 | 0 | 76.9 | 0 | 0
O=C1/C(=C/N(C(=O)c2ccco2)c2ccc(Cl)cc2)Sc2ccccc21 | 83 | 55 | 0 | 0 | 60 | 16
CC(=O)c1cccc2c(O)c(C3=Nc4ccccc4C3=O)[nH]c12 | 0 | 0 | 0 | 0 | 54 | 0
CC(C)CC(=O)NC(=S)Nc1ccc(CN2CCOCC2)cc1 | 0 | 0 | 0 | 0 | 0 | 0
N#Cc1ccc(-c2cccs2)nc1SCc1cccnc1 | 0 | 0 | 0 | 90 | 0 | 0
O=C(CN1C(=O)COc2ccccc21)Nc1ccccc1F | 0 | 0 | 0 | 0 | 0 | 0
COc1cc(OC)cc(C(=O)N(Cc2ccco2)c2c(N)n(Cc3ccccc3)c(=O)[nH]c2=O)c1 | 0 | 0 | 0 | - | 0 | -
COc1ccc(OC)c(NS(=O)(=O)c2ccc(SC)cc2)c1 | 0 | 0 | 0 | 0 | 0 | 0
O=C(/C=C/c1cn(-c2ccccc2)nc1-c1cccnc1)c1ccco1 | 80.0 | 0 | 0 | 0 | 0 | 0
Cc1cc(C)n2c(Nc3ccc4c(c3)OCCO4)c(-c3cc4ccccc4o3)nc2n1 | 96.7 | 0 | 0 | - | 85.5 | -
COc1ccc(OC)c(/C=C/C(=O)N2C(=O)c3cccc(N)c3C2=O)c1 | 100.4 | 0 | 0 | 0 | 0 | 0
C=C(C)[C@@H]1CCC2(C(=O)O)CC[C@]3(C)[C@H](CC[C@@H]4[C@@]5(C)CCC(=O)C(C)(C)[C@@H]5CC[C@]43C)[C@@H]12 (some centres not stated) | 51 | 0 | 0 | 0 | 0 | 0
CCOc1ccc(S(=O)(=O)Nc2cc(OC)ccc2OC)cc1 | 0 | 0 | 0 | 81 | 0 | 0
CC(C)n1c(=O)c2ccccc2n1CC(=O)N1CCOCC1 | 0 | 0 | 0 | - | 0 | -
N#Cc1c(NC(=O)c2ccccc2)sc2c1CCCCC2 | 0 | 53.3 | 0 | 0 | 0 | 0
Cc1ccccc1NC(=S)NN1CCN(C)CC1 | 73.9 | 0 | 0 | 0 | - | 0
CCOc1ccc(N2C(N)=NC(N)=NC2(C)C)cc1 | 0 | 75 | 0 | 66 | 0 | 0
